# Hits are enriched below; roughly 3.8% of the tested compounds scored in any of these assays.
# Nrf2 ARE act: Nrf2 pathway activation; AREc32 ARE-luciferase reporter (MCF7-derived line), luminescence, 24 h; Potency, µM (top dose mostly 46.1 µM), for the others: at the highest dose activation, hits mostly activators; hit rate 0.31% among 410,000; AID 624171; also: % of control where 0% means no effect; nearly all actives have a fitted effect of over 65% in size
#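 Luminescent ARE reporter assay in AREc32_Fluc cells: overnight plating at 37 deg C, 24 hr compound incubation, Steady-Glo added, 30 min RT before reading.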
# mIDH1 inhibitor: blocks human mutant IDH1 R132H enzyme; IDH1-R132H enzyme, NADPH consumption, diaphorase/resazurin fluorescence; Potency, µM (top dose mostly 76.6 µM), for inactives: at the top dose activity change, negative = inhibition, actives largely listed as inhibitors; hit rate 0.093% among 390,000; also: % is scaled to controls: 0 for no effect and ±100 for the full control effect; nearly all actives have a fitted effect of over 65% in size
# Target sequence (O75874 whole entry R132H, stated change not applied): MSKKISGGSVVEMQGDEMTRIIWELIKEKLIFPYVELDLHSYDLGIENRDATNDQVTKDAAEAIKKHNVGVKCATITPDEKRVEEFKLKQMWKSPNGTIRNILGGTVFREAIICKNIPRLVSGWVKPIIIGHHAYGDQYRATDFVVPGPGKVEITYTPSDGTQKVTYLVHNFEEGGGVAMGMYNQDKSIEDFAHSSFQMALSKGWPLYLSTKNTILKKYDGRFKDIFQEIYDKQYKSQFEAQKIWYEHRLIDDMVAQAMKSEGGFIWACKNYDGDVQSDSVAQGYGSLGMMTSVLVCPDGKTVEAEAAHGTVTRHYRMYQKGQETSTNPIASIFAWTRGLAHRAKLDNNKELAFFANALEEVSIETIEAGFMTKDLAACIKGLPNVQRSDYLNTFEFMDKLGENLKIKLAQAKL
#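 IDH1-R132H (0.5 ug/mL) preincubated 30 min with compound, then NADPH (0.016 mM) and alpha-KG (2 mM) added; 80 min at RT, pH 7.5. Remaining NADPH coupled via diaphorase/resazurin to fluorescence (540/590 nm); concentration-response curves normalized to no-enzyme control.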
# Nrf2 inh: Nrf2 pathway inhibition. hit rate 2.1% among 360,000. Potency, µM (doses to about 46 µM), for the others: at the highest dose activity change, negative = inhibition, usual class: inhibitors. A549 ARE-Fluc reporter, luciferase luminescence, 18-24 h; also: % is scaled to controls: 0 for no effect and ±100 for the full control effect; nearly all actives have a fitted effect of over 60% in size
#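 Reporter: ARE-Fluc in A549. Exposure: 18-24 h, 37 °C, 5% CO2, 5% FBS OPTI-MEM. Readouts: fluorescent cytotoxicity (CellTiter-Fluor), then luminescent Nrf2 signal after BugLite.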
# ELG1 repair inh: blocks ELG1-dependent DNA repair in HEK293T cells. HEK293T ELG1-luciferase reporter, luminescence, 16 h; DNA damage induced by 5-fluorouridine. AID 504467. Potency, µM (series often up to 46.1 µM), for inactives: at the highest dose activity change, negative = inhibition, usual class: inhibitors. hit rate 2.3% among 330,000; also: % is scaled to controls: 0 for no effect and ±100 for the full control effect; nearly all actives have a fitted effect of over 55% in size
#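 HEK293T cells expressing luciferase-tagged ELG1 (2,000/well) received 5-Fluorouridine plus compound or DMSO for 16 hr at 37 °C. Luciferase was read by ONE-Glo luminescence after 30 min at room temperature.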
# A549 tox: kills or reduces viability of A549 cells in Nrf2 counter-screen. A549 ARE-Fluc cells, CellTiter-Fluor viability, 18-24 h. Potency, µM (doses to about 46 µM), for the others: top-dose activity change, negative = cytotoxicity, actives largely listed as inhibitors. hit rate 0.16% among 390,000. AID 504648; also: % is scaled to controls: 0 for no effect and ±100 for the full control effect
#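 A549 ARE_Fluc cells in 5% FBS OPTI-MEM were exposed to compounds in concentration-response for 18-24 h at 37 deg C. Viability was read by CellTiter-Fluor fluorescence (Ex 405/Em 525) after 30 min, before the luciferase read.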
# Starred values were filed as active, the others as inactive; ? = inconclusive; . = no result shown; [ ] = another dose, or the depositor's remark. Calls follow the shape of the dose curve; as a rule, active = well fitted curve in the direction sought with a large enough effect; inconclusive = small, poorly fitted or top-dose-only effect, or another doubt; inactive = no such curve, though single readings can be large; an effect the other way counts as inactive or inconclusive. Potency is read from the fitted curve at half-maximal effect.
SMILES,Nrf2 ARE act,mIDH1 inhibitor,Nrf2 inh,ELG1 repair inh,A549 tox
COCCn1c(SCC(=O)Nc2ccc(N3CCOCC3)cc2)nc2ccccc21,0%,1%,-4%,-11%,-6%
COc1ccc(/C=C/C(=O)Nc2ccc(-c3nnc4n3CCCCC4)cc2)c(OC)c1,0%,0%,?,23µM*,10%
CCCCCn1c(N2CCN(Cc3ccccc3)CC2)nc2c1c(=O)[nH]c(=O)n2C,3%,9%,?,16µM*,.
Cc1ccc(S(=O)(=O)N(CC(=O)NCC2CCCO2)C2CCCCC2)cc1 (stereo not drawn),2%,-6%,4%,-4%,-1%
CC(C)N1C/C(=C/c2ccsc2)C(=O)/C(=C/c2ccsc2)C1,?,15%,-1%,18µM*,-1%
COc1ccccc1Nc1nn2c(=O)c3ccc(C(=O)NCc4cccs4)cc3nc2s1,0%,-10%,.,.,7.3µM*
CCOC(=O)c1ccc(NC(=O)C2CCN(C(=O)c3ccc(OC)c(OC)c3)CC2)cc1,7%,12%,23µM*,?,-12%
Cc1cc(C)cc(NC(=O)CN2CCc3cc4c(cc3C2C)OCCCO4)c1 (stereo not drawn),0%,1%,26µM*,?,-17%
CC(C)Sc1nc(N2CCOCC2)c2c3c(sc2n1)COC(C)(C)C3,0%,0%,15µM*,?,.
COc1ccc2c(Sc3ccc(Cl)cc3)c(C(=O)N3CCCCC3)[nH]c2c1,0%,-6%,21µM*,.,-9%
Cc1ccc(NC(CNS(=O)(=O)c2ccc(Cl)cc2)c2ccccc2)cc1 (stereo not drawn),0%,-3%,?,43%,?
Cc1ccc2c(c1)[C@H]1[C@H](CO2)[C@H](c2ccccc2)[C@]2(C)C(=O)NCC(=O)N12,-1%,21%,-9%,18%,-4%
Cc1ccc(C)c(CN2C(=O)c3ccccc3S(=O)(=O)c3ccc(C(=O)N4CCN(c5ccccc5F)CC4)cc32)c1,0%,.,14%,.,?
Nc1nc(N)nc(-c2ccc(Cl)c(Cl)c2)n1,-1%,-9%,?,-27%,-4%
N#C/C(=N\Nc1ccccc1Cl)C(=O)c1ccccc1,4%,3%,?,6%,?
O=S(=O)(c1ccc(Cl)cc1)c1nc(-c2cccs2)oc1SCc1ccc(F)cc1,0%,7%,-13%[9.27 µM],.,1%
O=C(Nc1ccc(Cl)cc1)Nc1nnc(CSCc2ccccc2Cl)s1,0%,8%,-7%,10µM*,-4%
CCCOCc1ccc(O)c2ncccc12,4%,-3%,?,7.3µM*,4%
CC(C)(C)c1ccc(S(=O)(=O)N2CCC(Oc3ccc(-n4cnnn4)cc3)CC2)cc1,0%,-7%,10%,.,1%
CCOC(=O)C1CCCN(C(=O)c2ccc3c(c2)N(Cc2ccc(Cl)cc2)C(=O)c2ccccc2S3=O)C1 (stereo not drawn),4%,-11%,-9%,.,-10%
O=C(CCn1c(=O)[nH]c2ccsc2c1=O)N1CCN(c2ccc([N+](=O)[O-])cc2)CC1,6%,0%,-2%,18µM*,-11%
CC1=C(c2ccc(C(C)C)cc2)S(=O)(=O)NC1=NCCCN1CCN(c2ccccc2F)CC1,4%,0%,1%,.,11%
Cc1cc([N+](=O)[O-])ccc1NC(=O)CN1C2CCC1CC(NC(=O)NC13CC4CC(CC(C4)C1)C3)C2 (stereo not drawn),0%,-3%,16µM*,?,-18%
COc1ccc(OC)c(-c2cc(C(=O)Nc3cc(C)n(Cc4ccc(Cl)cc4)n3)no2)c1,4%,8%,.,21µM*,18%
COC(=O)N/N=C/c1ccc([N+](=O)[O-])s1,21%,-2%,6.5µM*,?,10µM*
SMILES,Nrf2 ARE act,mIDH1 inhibitor,Nrf2 inh,ELG1 repair inh,A549 tox
COc1ccc(N=C2SC(CC(=O)Nc3ccccc3F)C(=O)N2Cc2ccco2)cc1 (stereo not drawn),0%[9.22 µM],-2%,-5%,23µM*,-1%
Cc1ccc(C)c(Cn2nnc3c(=O)[nH]c(C4CCN(S(=O)(=O)c5ccc(S(=O)(=O)NC6CC6)cc5)CC4)nc32)c1,3%,1%,-15%,16µM*,-2%
Cc1ccc(F)c(S(=O)(=O)NC(=O)C2(C)CCN2C(=O)c2ccc(C3CCCCC3)cc2)c1 (stereo not drawn),-1%,.,.,.,.
COc1cccc(N2CCN(c3ncccn3)CC2)c1,3%,2%,?,?,-5%
Cc1cc(C)cc(-n2cnc3cc(C(=O)NC4CCCCCC4)ccc32)c1,-1%,8%,.,.,-14%
O=c1c(NCCc2ccc(Cl)cc2)nccn1-c1ccccc1,11%,1%,-11%,.,-8%
CCc1cc(=O)oc2cc(OC(C)C(=O)NCC(O)c3ccccc3)c(Cl)cc12 (stereo not drawn),1%,24%,-3%,-9%,-1%
CCN(Cc1ccccc1)C(=O)c1ccc(NC(=O)c2ccc(OC)cc2)cc1,0%,-7%,23µM*,?,-15%
Cc1nnc(SCC(=O)Nc2ccc(N(C)C)cc2)[nH]c1=O,1%,-1%,6%,.,9%
Cn1nc(SCc2ccccc2)c(=O)[nH]c1=O,0%,6%,.,.,.
CCN(C(=O)COC(=O)C1CCC(C(C)(C)C)CC1)c1c(N)n(Cc2ccccc2)c(=O)[nH]c1=O (stereo not drawn),0%,-1%,13µM*,.,-20%
CCCSCCCNC(=O)CN1C(=O)CCn2nc(-c3cn(C)c4ccccc34)cc21,1%,7%,.,.,12%
CC(C)C(=O)Nc1nc2c(ncn2[C@H]2CC(O)[C@@H](CO)O2)c(=O)[nH]1 (stereo partly drawn),.,.,?,.,-21%
O=C(NCC1CCN(Cc2cccc(F)c2)CC1)c1cc2ccc3cccnc3c2[nH]1,11%,6%,?,.,-20%
O=C1C(=Cc2cccc(F)c2)Cc2ccccc21,10µM*,.,.,.,.
COc1ccc(CC(=O)Nc2nc(-c3ccncc3)cs2)cc1,0%,7%,-9%,18µM*,0%
COC(=O)c1[nH]c2ccccc2c1NC(=O)CN1CCN(C(=O)c2ccco2)CC1,3%,6%,?,21µM*,-18%
Cc1onc(-c2ccccc2)c1C(=O)OCC(=O)Nc1ccc2c(c1)OCO2,0%,3%,-19%,-22%,-6%
O=c1[nH]c(O)c(/C=C2\C=Nc3ccccc32)[nH]1,4µM*,6%,?,?,?
CCOc1ccc2nc(NC(=O)c3nc(SCc4ccccc4F)ncc3Cl)sc2c1,4%,-13%,-6%,.,-3%
CN(C)CCN=Cc1c(O)n(Cc2ccc3c(c2)OCO3)c(=O)c2ccccc12,0%,2%,-11%,-1%,-1%
Cc1cc2cc(CN(Cc3cccs3)C(=S)NCc3ccco3)c(=O)[nH]c2cc1C,0%,4%,?,21µM*,0%
CCN(CC)S(=O)(=O)c1cc(NC(=O)COc2ccc(C#N)cc2OC)ccc1C,-1%[9.22 µM],4%,?,13µM*,-2%
Cc1ccc(OCCn2c(C3CC(=O)N(Cc4ccc(F)cc4)C3)nc3ccccc32)c(C)c1 (stereo not drawn),-4%,4%,23µM*,.,-1%

# Assay outcomes deposited in PubChem BioAssay by National Center for Advancing Translational Sciences (NCATS).
